# Source: PubChem BioAssay (NCATS)
# Results filed as inconclusive are left out. Values without a mark were called inactive. Active and inactive are the calls of the source. The call rests on the fitted dose curve; in most records, active means well fitted curve in the direction sought with a large enough effect; inconclusive means small, poorly fitted or top-dose-only effect, or another doubt; inactive means no such curve, though single readings can be large; an effect the other way counts as inactive or inconclusive.
# Key:
# [1] = qHTS of pediatric cancer cell lines to identify multiple opportunities for drug repurposing: Primary screen for control Hh wild type fibroblast cells (AID 1347106); further: nearly all actives have a fitted effect of over 55% in size; further: potency means the concentration at half of the fitted maximal effect
# How it was run: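 Viability after 48 h compound treatment at 37C, 500-1,000 cells/well, read as ATP luminescence with CellTiter-Glo. Primary screens used 11-point (MIPE, 0.78 nM-46 µM) or 8-point (NPC, 0.59 nM-46 µM) final concentrations; follow-up screens used 11-point dilutions.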
# [2] = qHTS of pediatric cancer cell lines to identify multiple opportunities for drug repurposing: Primary screen for Rh30 cells (AID 1347107); further: nearly all actives have a fitted effect of over 75% in size; further: potency means the concentration at half of the fitted maximal effect
# How it was run: (§1)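 Cells (500-1,000/well) in growth media were settled 5 h at 37 degrees C, then given compounds for 48 h. Viability was read as CellTiter-Glo luminescence. Primary runs used MIPE at 11 points (0.78 nM-46 µM) and NPC at 8 points (0.59 nM-46 µM); follow-ups used 11 points.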
# [3] = qHTS of pediatric cancer cell lines to identify multiple opportunities for drug repurposing: Primary screen for Rh41 cells (AID 1347108); further: nearly all actives have a fitted effect of over 70% in size; further: potency means the concentration at half of the fitted maximal effect
# How it was run: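 CRCs from 8- or 11-point titrations (lowest final 0.59 nM NPC, 0.78 nM MIPE). Cell viability: CellTiter-Glo after 48 h incubation, 15 min room-temperature development, luminescence imaging.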
# [4] = qHTS of pediatric cancer cell lines to identify multiple opportunities for drug repurposing: Confirmatory screen for NB1643 cells (AID 1347109); further: nearly all actives have a fitted effect of over 45% in size; further: potency means the concentration at half of the fitted maximal effect
# How it was run: as §1
# [5] = qHTS of pediatric cancer cell lines to identify multiple opportunities for drug repurposing: Confirmatory screen for A673 cells (AID 1347110);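 further: potency means the concentration at half of the fitted maximal effect; cells exposed to compound for 48 h before the viability read; nearly all actives have a fitted effect of over 65% in size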
# How it was run: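 Concentration-response curves came straight from titrations: 11 points (0.78 nM to 46 µM) for MIPE and several concentrations (0.59 nM to 46 µM) for NPC in primary, 11 points in follow-up. Readout: ATP luminescence at 48 h.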
# [6] = qHTS of pediatric cancer cell lines to identify multiple opportunities for drug repurposing: Confirmatory screen for SK-N-MC cells (AID 1347111);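 further: cells exposed to compound for 48 h before the readout; nearly all actives have a fitted effect of over 70% in size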; further: potency means the concentration at half of the fitted maximal effect
# How it was run: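 Metabolically active cells were quantified by ATP-dependent luminescence (CellTiter-Glo, 15 min at room temperature) following 48 h treatment. Cells had been plated at 500-1,000 per well and settled for 5 h beforehand.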
# [7] = qHTS of pediatric cancer cell lines to identify multiple opportunities for drug repurposing: Confirmatory screen for BT-12 cells (AID 1347112); further: nearly all actives have a fitted effect of over 55% in size; further: potency means the concentration at half of the fitted maximal effect
# How it was run: as §1
# [8] = qHTS of pediatric cancer cell lines to identify multiple opportunities for drug repurposing: Confirmatory screen for LAN-5 cells (AID 1347113); further: potency means the concentration at half of the fitted maximal effect; nearly all actives have a fitted effect of over 65% in size
# How it was run: as §1
# [9] = qHTS of pediatric cancer cell lines to identify multiple opportunities for drug repurposing: Confirmatory screen for DAOY cells (AID 1347114); further: nearly all actives have a fitted effect of over 65% in size; further: potency means the concentration at half of the fitted maximal effect
# How it was run: (§2)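 Viability measured as metabolically active cells via CellTiter-Glo luminescence following 48 hours of compound exposure, 11-point dilutions in confirmatory testing. 500-1,000 cells/well plated 5 hours before dosing; controls were DMSO and 2.3 µM bortezomib.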
# [10] = qHTS of pediatric cancer cell lines to identify multiple opportunities for drug repurposing: Confirmatory screen for SJ-GBM2 cells (AID 1347116); further: potency means the concentration at half of the fitted maximal effect; nearly all actives have a fitted effect of over 60% in size
# How it was run: as §2
# [11] = qHTS of pediatric cancer cell lines to identify multiple opportunities for drug repurposing: Confirmatory screen for BT-37 cells (AID 1347117); further: nearly all actives have a fitted effect of over 55% in size; further: potency means the concentration at half of the fitted maximal effect
# How it was run: as §1
# [12] = qHTS of pediatric cancer cell lines to identify multiple opportunities for drug repurposing: Confirmatory screen for TC32 cells (AID 1347118);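 further: cells exposed to compound for 48 h before the read; nearly all actives have a fitted effect of over 65% in size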; further: potency means the concentration at half of the fitted maximal effect
# How it was run: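 TC32 cells, 500-1,000/well in growth medium, compound-treated 48 h at 37 °C; viability from CellTiter-Glo luminescence. Primary screen: MIPE 11-point (0.78 nM–46 µM final), NPC 8-point (0.59 nM–46 µM final); confirmatory at 11-point dilutions.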
# [13] = qHTS of pediatric cancer cell lines to identify multiple opportunities for drug repurposing: Confirmatory screen for MG 63 (6-TG R) cells (AID 1347119); further: nearly all actives have a fitted effect of over 55% in size; further: potency means the concentration at half of the fitted maximal effect
# How it was run: as §1
# [14] = qHTS of pediatric cancer cell lines to identify multiple opportunities for drug repurposing: Confirmatory screen for control Hh wild type fibroblast cells (AID 1347121); further: nearly all actives have a fitted effect of over 70% in size; further: potency means the concentration at half of the fitted maximal effect
# How it was run: as §1
# [15] = qHTS of pediatric cancer cell lines to identify multiple opportunities for drug repurposing: Confirmatory screen for U-2 OS cells (AID 1347122)
# How it was run: as §1
# [16] = qHTS of pediatric cancer cell lines to identify multiple opportunities for drug repurposing: Confirmatory screen for Rh41 cells (AID 1347123);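 further: potency means the concentration at half of the fitted maximal effect; 48 h compound exposure; nearly all actives have a fitted effect of over 60% in size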
# How it was run: as §1
# [17] = qHTS of pediatric cancer cell lines to identify multiple opportunities for drug repurposing: Confirmatory screen for Rh18 cells (AID 1347125)
# How it was run: as §1
# [18] = qHTS of pediatric cancer cell lines to identify multiple opportunities for drug repurposing: Confirmatory screen for Rh30 cells (AID 1347126); further: nearly all actives have a fitted effect of over 55% in size; further: potency means the concentration at half of the fitted maximal effect
# How it was run: as §1
# [19] = qHTS of pediatric cancer cell lines to identify multiple opportunities for drug repurposing: Confirmatory screen for NB-EBc1 cells (AID 1347115);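 further: cells exposed to compound for 48 h before the viability read; nearly all actives have a fitted effect of over 45% in size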
# How it was run: as §1
smiles,measurement,setting,value
Nc1nc(-c2nn(Cc3ccccc3F)c3ncccc23)nc(N)c1N1CCOCC1,Potency,[1],inactive
same,Potency,[2],inactive
same,Potency,[3],inactive
CN1CCC(CNc2ccc3ncc(-c4cccc(OC(F)(F)F)c4)n3n2)CC1,Potency,[1],18.7 µM (active)
same,Potency,[2],23.5 µM (active)
same,Potency,[3],18.7 µM (active)
CN1c2cc(O)c(N=NC(N)=O)cc2CC1S(=O)(=O)O (stereo not drawn),Potency,[1],inactive
same,Potency,[2],inactive
same,Potency,[3],inactive
Cn1c(CNc2ccc(C(=N)N)cc2)nc2cc(C(=O)N(CCC(=O)O)c3ccccn3)ccc21,Potency,[1],inactive
same,Potency,[2],inactive
same,Potency,[3],inactive
CNC(=O)c1ccc(-c2cnc3ncc(Cc4ccc5ncccc5c4)n3n2)cc1F,Potency,[1],inactive
same,Potency,[2],inactive
same,Potency,[3],inactive
Nc1nccc(Oc2ccc(NC(=O)c3c[nH]cc(-c4ccc(F)cc4)c3=O)cc2F)c1Cl,Potency,[1],inactive
same,Potency,[2],inactive
CC(C)Nc1cc(C(F)(F)F)cc2nc(NC(=O)c3cccnc3)nn12,Potency,[1],inactive
same,Potency,[2],inactive
Nc1ccn([C@@H]2CS[C@H](CO)O2)c(=O)n1,Potency,[1],inactive
same,Potency,[2],inactive
same,Potency,[3],inactive
CCOc1ccccc1OCCNC(C)Cc1ccc(OC)c(S(N)(=O)=O)c1 (stereo not drawn),Potency,[1],inactive
same,Potency,[2],inactive
same,Potency,[3],inactive
COCCn1c2c([n+](Cc3cnccn3)c1C)C(=O)c1ccccc1C2=O,Potency,[1],0.264 µM (active)
same,Potency,[2],0.0148 µM (active)
same,Potency,[3],0.0469 µM (active)
same,Potency,[4],0.208 µM (active)
same,Potency,[5],0.0165 µM (active)
same,Potency,[6],0.0093 µM (active)
same,Potency,[7],0.0093 µM (active)
same,Potency,[8],0.0059 µM (active)
same,Potency,[9],0.0414 µM (active)
same,Potency,[10],0.0657 µM (active)
same,Potency,[11],0.0827 µM (active)
same,Potency,[12],0.0185 µM (active)
same,Potency,[13],0.0737 µM (active)
same,Potency,[14],0.261 µM (active)
same,Potency,[15],0.0147 µM (active)
same,Potency,[16],0.0185 µM (active)
same,Potency,[17],0.0147 µM (active)
same,Potency,[18],inactive
O=C(O)CCCc1c[nH]c2ccccc12,Potency,[1],inactive
same,Potency,[2],inactive
O=c1c2ccccc2nc2n1CCc1c-2[nH]c2ccccc12,Potency,[1],inactive
same,Potency,[2],inactive
same,Potency,[3],inactive
c1nc2nc(Nc3ccc(N4CCOCC4)cc3)nc(NC3CCCCC3)c2[nH]1,Potency,[1],inactive
same,Potency,[2],11.8 µM (active)
same,Potency,[3],5.9 µM (active)
O=C1CCC[C@@H]2[C@H]3CCC[N+]4([O-])CCC[C@@H](CN12)[C@@H]34 (stereo partly drawn),Potency,[1],inactive
same,Potency,[2],inactive
same,Potency,[3],inactive
Nc1ccccc1NC(=O)c1ccc(CNc2nccc(-c3cccnc3)n2)cc1,Potency,[1],14.8 µM (active)
same,Potency,[2],inactive
same,Potency,[5],2.61 µM (active)
same,Potency,[6],inactive
same,Potency,[9],2.93 µM (active)
same,Potency,[19],inactive
same,Potency,[10],1.47 µM (active)
same,Potency,[11],inactive
same,Potency,[12],inactive
same,Potency,[13],inactive
same,Potency,[14],inactive
same,Potency,[15],0.414 µM (active)
same,Potency,[18],1.65 µM (active)
C=CC(=O)Nc1cc2c(Nc3ccc(F)c(Cl)c3)ncnc2cc1C#CC(C)(C)N1CCN(C)CC1,Potency,[1],inactive
same,Potency,[2],11.8 µM (active)
same,Potency,[3],9.35 µM (active)
same,Potency,[4],5.37 µM (active)
same,Potency,[5],4.27 µM (active)
same,Potency,[6],1.91 µM (active)
same,Potency,[7],17 µM (active)
same,Potency,[9],4.79 µM (active)
same,Potency,[10],6.03 µM (active)
same,Potency,[11],3.02 µM (active)
same,Potency,[12],3.02 µM (active)
same,Potency,[13],4.27 µM (active)
same,Potency,[14],19.1 µM (active)
same,Potency,[15],4.79 µM (active)
same,Potency,[16],2.69 µM (active)
same,Potency,[17],6.03 µM (active)
same,Potency,[18],3.8 µM (active)
O=C(O)C1(Cc2cccc(Nc3nccs3)n2)CCC(Oc2cccc(Cl)c2F)CC1 (stereo not drawn),Potency,[1],inactive
same,Potency,[3],inactive
O=c1[nH]nc(Sc2ncc([N+](=O)[O-])s2)n1-c1ccc2c(c1)OCCO2,Potency,[1],14.8 µM (active)
same,Potency,[2],10.5 µM (active)
same,Potency,[3],6.62 µM (active)
same,Potency,[4],7.37 µM (active)
same,Potency,[5],9.27 µM (active)
same,Potency,[6],5.85 µM (active)
same,Potency,[7],9.27 µM (active)
same,Potency,[9],23.3 µM (active)
same,Potency,[10],13.1 µM (active)
same,Potency,[11],16.5 µM (active)
same,Potency,[12],6.57 µM (active)
same,Potency,[13],11.7 µM (active)
same,Potency,[15],9.27 µM (active)
same,Potency,[16],10.4 µM (active)
same,Potency,[18],7.37 µM (active)
COc1cc2c(Oc3ccc(-c4cnc(Nc5ccc(F)cc5)n(C)c4=O)cc3F)ccnc2cc1OCCCN1CCOCC1,Potency,[1],23.5 µM (active)
same,Potency,[2],9.35 µM (active)
same,Potency,[3],4.69 µM (active)
same,Potency,[4],11.7 µM (active)
same,Potency,[5],4.14 µM (active)
same,Potency,[6],2.93 µM (active)
same,Potency,[7],20.8 µM (active)
same,Potency,[9],11.7 µM (active)
same,Potency,[10],14.7 µM (active)
same,Potency,[11],18.5 µM (active)
same,Potency,[12],2.93 µM (active)
same,Potency,[13],2.93 µM (active)
same,Potency,[15],4.65 µM (active)
same,Potency,[16],3.69 µM (active)
same,Potency,[17],8.27 µM (active)
same,Potency,[18],4.65 µM (active)
NC1(Cc2ccc(Cl)cc2)CCN(c2ncnc3[nH]ccc23)CC1,Potency,[1],inactive
same,Potency,[3],3.32 µM (active)
CN(C)CC(C)(C)CNc1nn2c(-c3ccccc3)nnc2cc1C1CCC1,Potency,[1],inactive
same,Potency,[2],inactive
same,Potency,[4],inactive
same,Potency,[6],20.8 µM (active)
same,Potency,[7],inactive
same,Potency,[9],inactive
same,Potency,[12],18.5 µM (active)
same,Potency,[13],inactive
same,Potency,[14],inactive
